Results filed as inconclusive are left out. Activity calls are given as the source filed them. Rule for the calls, unless noted: active = hit-call score of the fitted dose curve at least 0.9, where 1 is the maximum; inactive = score below 0.9.
Experiments:
[1] = molecular target: Myc proto-oncogene protein (Homo sapiens) (UniProt P01106); assay: ATG_Myc_CIS: Attagene CIS-FACTORIAL HepG2 Assay for human Myelocytomatosis (Myc) Proto-Oncogene Transcription Factor (AID 2282990); settings: HepG2, Attagene cis-reporter transcription factor activity; actives raise or lower the signal
Sequence of Myc proto-oncogene protein (Homo sapiens) (P01106 whole entry, looked up): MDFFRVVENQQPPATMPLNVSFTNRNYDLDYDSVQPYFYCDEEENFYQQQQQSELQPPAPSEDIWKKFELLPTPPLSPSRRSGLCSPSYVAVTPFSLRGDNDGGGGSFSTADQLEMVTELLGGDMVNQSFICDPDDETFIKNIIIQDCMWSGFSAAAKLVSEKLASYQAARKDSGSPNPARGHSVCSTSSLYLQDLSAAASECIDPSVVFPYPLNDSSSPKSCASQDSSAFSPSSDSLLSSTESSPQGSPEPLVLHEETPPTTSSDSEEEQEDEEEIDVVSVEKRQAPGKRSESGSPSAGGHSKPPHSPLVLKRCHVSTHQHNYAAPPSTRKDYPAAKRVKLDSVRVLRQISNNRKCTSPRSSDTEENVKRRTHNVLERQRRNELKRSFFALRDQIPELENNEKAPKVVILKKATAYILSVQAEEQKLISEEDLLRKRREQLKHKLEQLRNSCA
How it was run: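 Transiently transfected HepG2 cells bearing cis-promoter reporter units for endogenous transcription factors; 24 h exposure. Reporter mRNA measured by RT-PCR, 6-FAM primer extension, HpaI cut and capillary electrophoresis; bidirectional fit relative to DMSO.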

[2] = ATG_NF_kB_CIS: Attagene CIS-FACTORIAL HepG2 Assay for human Nuclear Factor Kappa B (NF-kB) (AID 2282991); settings: HepG2 Attagene cis-factorial NF-kB reporter mRNA; actives raise or lower the signal
How it was run: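 HepG2, transient multi-reporter transfection, cis promoter elements (endogenous TFs). 24 h exposure. Total RNA → RT → PCR → 6-FAM label → HpaI → CE. Gain/loss vs DMSO.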

[3] = ATG_NRF2_ARE_CIS: Attagene CIS-FACTORIAL HepG2 Assay for human Nuclear Factor Erythroid 2 Related Factor 2 (NFR2) response to Antioxidant Response Elements (ARE) (AID 2282992); settings: HepG2 Attagene ARE/NRF2 reporter, transcription factor activity; actives raise or lower the signal;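 for AC50: reporter mRNA level measured by RT-PCR and capillary electrophoresis fluorescence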
How it was run: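 Readout: reporter mRNA quantified by RT-PCR plus FAM-labelled primer extension, HpaI digestion and capillary electrophoresis, 24 h after dosing transfected HepG2 cells. Gain or loss of signal is fitted bidirectionally against DMSO baseline.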

[4] = ATG_Oct_MLP_CIS: Attagene CIS-FACTORIAL HepG2 Assay for human Octamer-Binding Transcription Factor (Oct) (AID 2282993); settings: HepG2 Attagene cis-factorial Oct reporter, mRNA; actives raise or lower the signal
How it was run: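 Using HepG2 cells bearing transfected cis-reporter constructs, mRNA induction was read after 24 h by fluorescent RT-PCR and capillary electrophoresis, with DMSO defining baseline for gain- or loss-of-signal fits.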

[5] = molecular target: Cellular tumor antigen p53 (Homo sapiens) (UniProt P04637); assay: ATG_p53_CIS: Attagene CIS-FACTORIAL HepG2 Assay for human p53 Transcription Factor (AID 2282994); settings: HepG2 p53 cis-element reporter, Attagene mRNA; actives raise or lower the signal
Sequence of Cellular tumor antigen p53 (Homo sapiens) (P04637 whole entry, looked up): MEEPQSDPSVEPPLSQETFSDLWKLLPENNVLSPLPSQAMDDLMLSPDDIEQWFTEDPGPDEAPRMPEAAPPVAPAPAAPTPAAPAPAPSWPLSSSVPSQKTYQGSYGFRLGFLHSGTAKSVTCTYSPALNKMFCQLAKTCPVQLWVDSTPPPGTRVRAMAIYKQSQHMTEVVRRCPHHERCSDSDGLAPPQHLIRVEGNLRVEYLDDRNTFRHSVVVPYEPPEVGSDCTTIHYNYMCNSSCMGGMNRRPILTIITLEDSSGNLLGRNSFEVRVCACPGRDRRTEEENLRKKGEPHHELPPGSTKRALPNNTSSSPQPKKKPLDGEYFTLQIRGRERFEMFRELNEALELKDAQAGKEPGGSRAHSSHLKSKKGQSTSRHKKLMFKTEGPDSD
How it was run: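 Read-out: reporter mRNA by RT-PCR plus capillary electrophoresis with fluorescence detection. Human HepG2 liver cells carried transfected multi-reporter cis-element constructs, dosed 24 h. Gain or loss of signal fitted bidirectionally against DMSO control.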

[6] = BSK_3C_uPAR: BioMAP Diversity Plus: 3C Assay for Urokinase-type plasminogen activator receptor (uPAR) Biomarker Activity (AID 2282998); settings: BioMAP 3C HUVEC, uPAR biomarker ELISA; actives raise or lower the signal
How it was run: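 In this endothelial cell-based assay, human umbilical vein primary cells were treated with chemicals and harvested at 24 h. uPAR was quantified using ELISA, with gains or losses fitted relative to DMSO controls.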

[7] = BSK_3C_VCAM1: BioMAP Diversity Plus: 3C Assay for Vascular cell adhesion molecule 1 (VCAM1) Biomarker Activity (AID 2282999); settings: BioMAP 3C HUVEC, VCAM1 ELISA, cytokine-stimulated; actives raise or lower the signal
How it was run: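 HUVEC primary cells, 24 h compound exposure; VCAM-1 by ELISA; gain/loss of signal fitted bidirectionally vs DMSO baseline.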

[8] = BSK_4H_Eotaxin3: BioMAP Diversity Plus: 4H Assay for Eotaxin 3 Biomarker Activity (AID 2283000); settings: primary human endothelial cells (HUVEC); actives raise or lower the signal;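 for outcome: CCL26 protein level quantified by ELISA in parallel with SRB cytotoxicity check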
How it was run: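 Chemicals were added to human umbilical vein endothelium cultures, and Eotaxin-3 was quantified by ELISA at 24 h. Values were derived by bidirectional fitting with DMSO serving as negative control and activity baseline.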

[9] = molecular target: human Peroxisome Proliferator-activated Receptor delta (PPARd), PPARD (gene 5467) (UniProt Q03181); assay: ATG_PPARd_TRANS: Attagene TRANS-FACTORIAL HepG2 Assay for human Peroxisome Proliferator-activated Receptor delta (PPARd) (AID 2283002; active = hit-call score of the fitted dose curve at least 0.9, where 1 is the maximum)
Sequence of human Peroxisome Proliferator-activated Receptor delta (PPARd), PPARD (gene 5467) (Q03181 whole entry, looked up, the tested form may be a part): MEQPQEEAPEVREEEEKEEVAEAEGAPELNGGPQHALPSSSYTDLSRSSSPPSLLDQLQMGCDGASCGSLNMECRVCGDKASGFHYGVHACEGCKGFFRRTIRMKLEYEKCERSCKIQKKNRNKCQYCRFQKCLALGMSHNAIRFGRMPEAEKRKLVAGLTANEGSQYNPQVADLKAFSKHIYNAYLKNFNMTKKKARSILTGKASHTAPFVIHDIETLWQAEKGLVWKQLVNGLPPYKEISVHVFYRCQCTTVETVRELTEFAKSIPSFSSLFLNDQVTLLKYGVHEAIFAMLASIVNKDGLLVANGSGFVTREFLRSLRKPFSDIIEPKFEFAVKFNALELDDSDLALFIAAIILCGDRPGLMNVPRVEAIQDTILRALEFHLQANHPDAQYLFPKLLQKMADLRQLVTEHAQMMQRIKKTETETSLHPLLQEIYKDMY
How it was run: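 HepG2 cells transiently transfected with GAL4-UAS multiplexed reporter units driven by exogenous chimeric NR-GAL4 proteins; 24 h compound exposure. Reporter mRNA measured by RT-PCR, 6-FAM primer extension, HpaI digestion and capillary electrophoresis; gain of signal fitted relative to DMSO.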

[10] = read-out: Intercellular Adhesion Molecule 1 (ICAM1), ICAM1 (gene 3383); assay: BSK_3C_ICAM1: BioMAP Diversity Plus: 3C Assay for Intercellular Adhesion Molecule 1 (ICAM1) Biomarker Activity (AID 2283003); settings: primary human endothelial cells (HUVEC); actives raise or lower the signal
How it was run: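 Using DMSO as baseline, bidirectional curve fitting was applied to ICAM-1 ELISA signals from HUVEC in the 3C system, measured 24 h after compound addition.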

[11] = molecular target: human Retinoic Acid Receptor beta (RARb), RARB (gene 5915) (UniProt P10826); assay: ATG_RARb_TRANS: Attagene TRANS-FACTORIAL HepG2 Assay for human Retinoic Acid Receptor beta (AID 2283004; active = hit-call score of the fitted dose curve at least 0.9, where 1 is the maximum)
Sequence of human Retinoic Acid Receptor beta (RARb), RARB (gene 5915) (P10826 whole entry, looked up): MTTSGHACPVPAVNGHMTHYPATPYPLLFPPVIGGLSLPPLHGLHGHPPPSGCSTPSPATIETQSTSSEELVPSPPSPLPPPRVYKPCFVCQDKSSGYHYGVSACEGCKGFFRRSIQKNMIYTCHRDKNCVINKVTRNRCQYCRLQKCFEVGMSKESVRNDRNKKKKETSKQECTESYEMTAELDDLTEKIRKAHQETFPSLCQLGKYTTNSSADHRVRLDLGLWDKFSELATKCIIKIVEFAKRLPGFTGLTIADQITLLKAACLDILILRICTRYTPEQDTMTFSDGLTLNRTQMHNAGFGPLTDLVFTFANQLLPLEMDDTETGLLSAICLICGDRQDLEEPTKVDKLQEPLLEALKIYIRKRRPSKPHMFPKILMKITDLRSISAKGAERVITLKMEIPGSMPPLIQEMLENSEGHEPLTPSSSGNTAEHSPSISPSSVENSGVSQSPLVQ
How it was run: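 Transient transfection of HepG2 with multiple reporter units → chemical dosing, 24 h → total RNA isolation → RT with oligo(dT) → reporter-specific PCR, 6-FAM primer extension, HpaI digest → capillary electrophoresis. Positive direction vs DMSO control.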

[12] = molecular target: Retinoic acid receptor alpha (Homo sapiens) (UniProt P10276); assay: ATG_RARa_TRANS: Attagene TRANS-FACTORIAL HepG2 Assay for human Retinoic Acid Receptor alpha (RARa) (AID 2283005; active = hit-call score of the fitted dose curve at least 0.9, where 1 is the maximum)
Sequence of Retinoic acid receptor alpha (Homo sapiens) (P10276 whole entry, looked up, the tested form may be a part): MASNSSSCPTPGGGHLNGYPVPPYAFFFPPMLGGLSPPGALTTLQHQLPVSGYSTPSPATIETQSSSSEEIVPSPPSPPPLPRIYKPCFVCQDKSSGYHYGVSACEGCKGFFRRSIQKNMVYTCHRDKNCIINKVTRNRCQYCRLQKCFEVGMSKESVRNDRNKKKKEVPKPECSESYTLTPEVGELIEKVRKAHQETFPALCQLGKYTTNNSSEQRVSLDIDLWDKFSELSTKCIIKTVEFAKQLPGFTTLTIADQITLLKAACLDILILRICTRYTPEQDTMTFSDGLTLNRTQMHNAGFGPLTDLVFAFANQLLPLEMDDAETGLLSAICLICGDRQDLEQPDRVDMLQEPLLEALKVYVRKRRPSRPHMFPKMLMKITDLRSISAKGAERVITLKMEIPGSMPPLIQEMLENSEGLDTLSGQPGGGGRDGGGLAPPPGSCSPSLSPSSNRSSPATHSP
How it was run: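 HepG2 transiently transfected with multiplex GAL4-UAS reporter units including a human RARa–GAL4 chimera; 24 h compound exposure. Reporter mRNA quantified by RT-PCR, 6-FAM labeling and capillary electrophoresis; gain of signal versus DMSO.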

[13] = BSK_3C_Proliferation: Cell Proliferation Assessment in the BioMAP Diversity Plus: 3C Assay (AID 2283006); settings: primary human endothelial cells (HUVEC);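 for AC50: potency may reflect either rise or fall in cell number versus DMSO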
How it was run: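 Measured here: sulforhodamine B (0.1%) staining of TCA-fixed sub-confluent umbilical vein endothelial cultures 48 h post-dosing, absorbance 560 nm. DMSO served as negative control and baseline; both signal gain and loss were modelled.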

[14] = molecular target: human Retinoic Acid Receptor gamma (RARg), RARG (gene 5916) (UniProt P13631); assay: ATG_RARg_TRANS: Attagene TRANS-FACTORIAL HepG2 Assay for human Retinoic Acid Receptor gamma (RARg) (AID 2283009; active = hit-call score of the fitted dose curve at least 0.9, where 1 is the maximum)
Sequence of human Retinoic Acid Receptor gamma (RARg), RARG (gene 5916) (P13631 whole entry, looked up, the tested form may be a part): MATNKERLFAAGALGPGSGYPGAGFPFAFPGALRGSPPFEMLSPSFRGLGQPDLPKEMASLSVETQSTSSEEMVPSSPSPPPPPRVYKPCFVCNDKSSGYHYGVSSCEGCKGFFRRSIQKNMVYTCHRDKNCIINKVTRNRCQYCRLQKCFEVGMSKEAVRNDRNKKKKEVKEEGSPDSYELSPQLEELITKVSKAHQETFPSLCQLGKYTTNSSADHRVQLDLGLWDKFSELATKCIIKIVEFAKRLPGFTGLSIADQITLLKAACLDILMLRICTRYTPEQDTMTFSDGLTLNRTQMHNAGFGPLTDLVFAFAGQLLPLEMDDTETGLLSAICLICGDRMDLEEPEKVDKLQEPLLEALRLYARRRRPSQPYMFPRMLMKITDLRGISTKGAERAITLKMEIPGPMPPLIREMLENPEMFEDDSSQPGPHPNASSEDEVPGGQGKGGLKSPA
How it was run: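 Gain-of-signal relative to DMSO is reported from fluorescent capillary electrophoresis of RT-PCR reporter products. These came from HepG2 cells expressing transfected RARg-GAL4 chimeras with UAS reporters, harvested 24 h after dosing.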

[15] = molecular target: human RAR-related Orphan Receptor beta (RORb), RORB (gene 6096) (UniProt Q92753); assay: ATG_RORb_TRANS: Attagene TRANS-FACTORIAL HepG2 Assay for human RAR-related Orphan Receptor beta (RORb) (AID 2283010; active = hit-call score of the fitted dose curve at least 0.9, where 1 is the maximum)
Sequence of human RAR-related Orphan Receptor beta (RORb), RORB (gene 6096) (Q92753 whole entry, looked up, the tested form may be a part): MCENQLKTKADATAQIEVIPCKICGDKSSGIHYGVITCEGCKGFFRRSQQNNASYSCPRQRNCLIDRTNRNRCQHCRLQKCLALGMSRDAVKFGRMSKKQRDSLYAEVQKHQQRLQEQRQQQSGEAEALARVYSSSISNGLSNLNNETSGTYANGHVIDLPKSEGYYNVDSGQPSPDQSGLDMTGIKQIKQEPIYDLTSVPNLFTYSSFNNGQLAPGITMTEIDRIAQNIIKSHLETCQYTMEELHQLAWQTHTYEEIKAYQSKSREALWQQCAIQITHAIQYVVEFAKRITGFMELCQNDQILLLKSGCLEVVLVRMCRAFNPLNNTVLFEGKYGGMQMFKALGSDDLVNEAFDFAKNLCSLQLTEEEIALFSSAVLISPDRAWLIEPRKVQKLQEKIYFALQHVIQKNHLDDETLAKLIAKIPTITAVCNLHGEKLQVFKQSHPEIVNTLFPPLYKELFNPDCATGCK
How it was run: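 Multiplexed transcription-factor reporter assay: HepG2 cells transiently carrying NR-Gal4/GAL4-UAS constructs, 24 h treatment, mRNA quantified by RT-PCR plus capillary electrophoresis fluorescence; activity scored as induction over DMSO.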

[16] = molecular target: human RAR-related Orphan Receptor gamma (RORg), RORC (gene 6097) (UniProt P51449); assay: ATG_RORg_TRANS: Attagene TRANS-FACTORIAL HepG2 Assay for human RAR-related Orphan Receptor gamma (RORg) (AID 2283011; active = hit-call score of the fitted dose curve at least 0.9, where 1 is the maximum)
How it was run: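 First, HepG2 liver cells were transfected with GAL4-UAS-driven reporter constructs and the RORg-Gal4 fusion. Next, they were treated with chemical for 24 h. Finally, reporter mRNA was quantified by RT-PCR and capillary electrophoresis, with upward activity fitted against DMSO.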

[17] = molecular target: Peroxisome proliferator-activated receptor gamma (Homo sapiens) (UniProt P37231); assay: ATG_PPARg_TRANS: Attagene TRANS-FACTORIAL HepG2 Assay for human Peroxisome Proliferator-activated Receptor-gamma (PPARg) (AID 2283007; active = hit-call score of the fitted dose curve at least 0.9, where 1 is the maximum)
Sequence of Peroxisome proliferator-activated receptor gamma (Homo sapiens) (P37231 whole entry, looked up): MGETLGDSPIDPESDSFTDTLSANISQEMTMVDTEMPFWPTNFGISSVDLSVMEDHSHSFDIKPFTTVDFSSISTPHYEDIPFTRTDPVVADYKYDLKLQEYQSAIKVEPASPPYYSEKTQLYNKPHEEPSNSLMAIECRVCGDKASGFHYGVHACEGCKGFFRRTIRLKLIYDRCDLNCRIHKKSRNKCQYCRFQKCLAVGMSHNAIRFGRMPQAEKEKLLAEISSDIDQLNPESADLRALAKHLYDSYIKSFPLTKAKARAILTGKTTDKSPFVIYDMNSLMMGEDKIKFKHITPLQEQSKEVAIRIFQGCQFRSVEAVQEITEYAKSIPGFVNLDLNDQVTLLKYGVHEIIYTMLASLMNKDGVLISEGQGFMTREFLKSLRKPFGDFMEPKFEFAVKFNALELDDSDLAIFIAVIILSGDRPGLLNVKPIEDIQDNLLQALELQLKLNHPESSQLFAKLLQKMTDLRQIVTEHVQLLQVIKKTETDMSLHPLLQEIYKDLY
How it was run: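 Multiplexed reporter transcription units in HepG2, 24 h dosing, reporter transcripts quantified by fluorescent RT-PCR and capillary electrophoresis. Increase over DMSO scored.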

[18] = molecular target: Nuclear receptor subfamily 1 group I member 2 (Homo sapiens) (UniProt O75469); assay: ATG_PXR_TRANS: Attagene TRANS-FACTORIAL HepG2 Assay for human Pregnane X Receptor (PXR) (AID 2283008; active = hit-call score of the fitted dose curve at least 0.9, where 1 is the maximum)
Sequence of Nuclear receptor subfamily 1 group I member 2 (Homo sapiens) (O75469 whole entry, looked up, the tested form may be a part): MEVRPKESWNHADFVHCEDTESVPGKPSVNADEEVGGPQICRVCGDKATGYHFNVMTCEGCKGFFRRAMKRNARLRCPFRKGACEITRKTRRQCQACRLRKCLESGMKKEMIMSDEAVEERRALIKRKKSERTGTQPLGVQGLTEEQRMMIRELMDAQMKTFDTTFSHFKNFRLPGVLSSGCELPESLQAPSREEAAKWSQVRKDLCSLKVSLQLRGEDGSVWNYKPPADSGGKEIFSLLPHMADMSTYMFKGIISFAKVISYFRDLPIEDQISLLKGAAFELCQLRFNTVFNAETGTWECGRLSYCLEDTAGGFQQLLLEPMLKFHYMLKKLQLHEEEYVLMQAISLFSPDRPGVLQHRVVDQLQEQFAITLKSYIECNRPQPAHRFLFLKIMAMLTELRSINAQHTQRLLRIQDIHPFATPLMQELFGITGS
How it was run: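 Trans-factorial format: exogenous NR-Gal4 fusion activity, not endogenous factor, in transfected human HepG2 liver cells. After 24 h dosing, RNA isolated, reverse-transcribed, amplified and resolved by capillary electrophoresis; induction scored versus DMSO.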

[19] = molecular target: human Peroxisome Proliferator-activated Receptor alpha (PPARa), PPARA (gene 5465) (UniProt Q07869); assay: ATG_PPARa_TRANS: Attagene TRANS-FACTORIAL HepG2 Assay for human Peroxisome Proliferator-activated Receptor alpha (PPARa) (AID 2283001; active = hit-call score of the fitted dose curve at least 0.9, where 1 is the maximum)
Sequence of human Peroxisome Proliferator-activated Receptor alpha (PPARa), PPARA (gene 5465) (Q07869 whole entry, looked up, the tested form may be a part): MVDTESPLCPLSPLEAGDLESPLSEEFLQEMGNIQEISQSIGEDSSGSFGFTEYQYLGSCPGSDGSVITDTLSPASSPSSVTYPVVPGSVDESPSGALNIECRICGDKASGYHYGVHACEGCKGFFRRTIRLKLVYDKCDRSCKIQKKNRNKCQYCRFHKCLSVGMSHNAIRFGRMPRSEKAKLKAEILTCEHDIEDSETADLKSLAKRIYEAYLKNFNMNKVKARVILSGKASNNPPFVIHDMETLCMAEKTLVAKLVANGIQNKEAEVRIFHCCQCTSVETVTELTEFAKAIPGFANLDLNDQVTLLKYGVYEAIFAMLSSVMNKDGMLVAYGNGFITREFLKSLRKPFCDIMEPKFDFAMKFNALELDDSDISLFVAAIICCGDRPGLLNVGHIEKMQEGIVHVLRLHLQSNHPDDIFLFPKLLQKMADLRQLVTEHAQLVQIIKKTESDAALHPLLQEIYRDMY
How it was run: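 Transient HepG2 transfection, GAL4-UAS reporters, NR-Gal4 chimeras; 24 h compound exposure. Readout: reporter transcripts by RT-PCR, 6-FAM primer extension, HpaI digest, capillary electrophoresis. Positive direction vs DMSO baseline.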

[20] = BSK_3C_TissueFactor: BioMAP Diversity Plus: 3C Assay for Tissue Factor Biomarker Activity (AID 2282997); settings: BioMAP 3C HUVEC, tissue factor biomarker readout; actives raise or lower the signal
How it was run: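 After a 24 h chemical exposure of primary human umbilical vein endothelial cells, Tissue Factor levels were quantified by ELISA.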

Nc1nc(N)c2nc(CNc3ccc(C(=O)N[C@@H](CCC(=O)O)C(=O)O)cc3)cnc2n1
outcome [1]: inactive | outcome [2]: inactive | outcome [3]: inactive | outcome [4]: inactive | outcome [5]: inactive | outcome [6]: inactive | outcome [7]: inactive | outcome [8]: inactive | outcome [9]: inactive | outcome [10]: inactive | outcome [11]: inactive | outcome [12]: inactive | outcome [13]: inactive | outcome [14]: inactive | outcome [15]: inactive | outcome [16]: inactive

NC(=O)Cn1c(=O)cc(CCN2CCN(c3nccc4sccc34)CC2)c2ccc(F)cc21
outcome [1]: inactive | outcome [2]: inactive | AC50 [3]: 54.3 µM (active) | outcome [4]: inactive | outcome [5]: inactive | outcome [6]: inactive | outcome [7]: inactive | outcome [8]: inactive | outcome [9]: inactive | outcome [10]: inactive | AC50 [13]: 0.148 µM (active) | outcome [17]: inactive | outcome [18]: inactive

CCCCCCCCCCCCCCCCCC(=O)O
outcome [1]: inactive | outcome [2]: inactive | outcome [3]: inactive | outcome [4]: inactive | outcome [5]: inactive | outcome [6]: inactive | outcome [7]: inactive | outcome [8]: inactive | outcome [19]: inactive | outcome [10]: inactive | AC50 [13]: 3.97 µM (active) | outcome [17]: inactive | outcome [14]: inactive | outcome [16]: inactive

CCCCCCCCCCC
outcome [1]: inactive | outcome [2]: inactive | outcome [3]: inactive | outcome [5]: inactive | outcome [20]: inactive | outcome [6]: inactive | outcome [7]: inactive | outcome [8]: inactive | outcome [19]: inactive | outcome [10]: inactive | outcome [13]: inactive | outcome [14]: inactive

COc1cc(-c2nc(NC(=O)c3cc4cc(C)cc(C)c4n3CC(=O)O)sc2CCC2CCCCC2)c(OC)cc1Cl
outcome [1]: inactive | AC50 [2]: 26.7 µM (active) | AC50 [3]: 3.45 µM (active) | outcome [5]: inactive | AC50 [20]: 2.98 µM (active) | AC50 [6]: 2.92 µM (active) | AC50 [7]: 4.86 µM (active) | AC50 [8]: 3.77 µM (active) | outcome [19]: inactive | AC50 [10]: 5.54 µM (active) | AC50 [13]: 3.78 µM (active) | outcome [17]: inactive | outcome [18]: inactive

CCCCCCC(=O)OCC
outcome [1]: inactive | outcome [2]: inactive | outcome [3]: inactive | outcome [4]: inactive | outcome [5]: inactive | outcome [6]: inactive | outcome [7]: inactive | outcome [8]: inactive | outcome [9]: inactive | outcome [10]: inactive | outcome [11]: inactive | outcome [12]: inactive | outcome [13]: inactive | AC50 [18]: 57.3 µM (active) | outcome [14]: inactive | outcome [15]: inactive

Cc1cccc([N+](=O)[O-])c1C
outcome [1]: inactive | outcome [2]: inactive | outcome [3]: inactive | outcome [5]: inactive | outcome [20]: inactive | outcome [6]: inactive | outcome [7]: inactive | outcome [8]: inactive | outcome [10]: inactive | outcome [13]: inactive | outcome [17]: inactive | AC50 [18]: 5.4 µM (active) | outcome [14]: inactive

c1cc(-c2ccncc2)ccn1
outcome [1]: inactive | outcome [2]: inactive | outcome [3]: inactive | outcome [5]: inactive | outcome [20]: inactive | outcome [6]: inactive | outcome [7]: inactive | outcome [8]: inactive | outcome [10]: inactive | outcome [12]: inactive | outcome [13]: inactive | outcome [14]: inactive

Reference: PubChem BioAssay (EPA / NIEHS)
